Laboratory results taken from the supplement of paper PMC4954754.
± gives the uncertainty stated by the source.

test system: HEK293T-Rex XBP1-RLuc; test: XBP1-RLuc splicing reporter activation, triplicate, relative to 500 nM thapsigargin (% of thapsigargin); higher = stronger IRE1/XBP1s reporter activation; settings: 6.8 µM; 18 h; screen: confirmation
Protocol: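 HEK293T-Rex cells stably expressing the ERSE-firefly luciferase (BiP promoter, ATF6-preferring) or XBP1-splicing Renilla luciferase (IRE1/XBP1s) reporter, 1536-well plates, compound at 6.8 µM for 18 hr at 37 °C; luminescence read […] and expressed as % activation = 100*(compound - median DMSO)/(median 500 nM thapsigargin - median DMSO). Primary screen was single-pass; confirmation screen in triplicate (mean ± SD).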

| SMILES | XBP1-RLuc splicing reporter activation |
| --- | --- |
| Nc1ccc2sc(-c3cc(Cl)c(N)c(Cl)c3)nc2c1 | 10.16 ± 0.093 |
| NC(=O)c1c(NC(=O)/C=C/c2ccccc2)sc2c1CCCCC2 | 6.12 ± 0.94 |
| O=[N+]([O-])c1ccc2nc(/C=C/c3ccccc3)[nH]c2c1 | 1.8 ± 0.81 |
| N#Cc1c(NC(=O)/C=C/c2ccco2)sc2c1CCCC2 | 11.3 ± 1.3 |
| O=C(Nc1ccccc1O)c1ccc(C(=O)c2ccccc2)cc1 | 10.4 ± 0.77 |
| Oc1ccc(-c2cnc3c(Nc4ccc5[nH]ccc5c4)nccn23)cc1 | 39.2 ± 1.5 |
| COC(=O)c1ccc2c(COC(C)=O)c(OC(C)=O)ccc2c1COC(C)=O | 24.5 ± 2.2 |
| Nc1nc(Nc2ccc(Cl)c(Cl)c2)nc2ccccc12 | 11.3 ± 0.79 |
| COc1ccc(/C=C(\C#N)c2nc3ccccc3n2C)cc1 | -0.499 ± 0.016 |
| N#C/C(=C/c1ccc(O)c(O)c1)c1nc2ccccc2s1 | 19.7 ± 0.5 |
| O=C(/C=C/c1ccccc1)Nc1ccc(Br)cn1 | 0.069 ± 1.1 |
| COc1ccc(C2=Nn3c(nnc3-c3ccc(OC)cc3)SC2)cc1 | 10.4 ± 1.3 |
| N#C/C(=C\c1ccc(O)c(O)c1)C(=O)Nc1ccccc1 | 13.3 ± 0.68 |
| Cc1ccc(O)c(N/C=C/C(=O)c2ccc(F)cc2)c1 | 10.3 ± 7.9 |
| COc1ccc(-c2nn(-c3ccccc3)cc2/C=C/C(=O)O)cc1[N+](=O)[O-] | 8.64 ± 1.1 |
| NC(=O)c1c(NC(=O)c2cccc3ccccc23)sc2c1CCC2 | 9.06 ± 0.86 |
| Cc1ccc(-c2csc(Nc3ccc(O)cc3)n2)cc1 | 21.3 ± 2.7 |
| Nc1nc(Nc2ccccc2)cc(-c2ccccc2)n1 | 1.44 ± 0.87 |
| Cc1cnc(NC(=O)c2sc3nc4c(C)cccc4cc3c2N)s1 | 32.6 ± 0.95 |

| SMILES | XBP1-RLuc splicing reporter activation |
| --- | --- |
| CCc1cc2c(=O)c(-c3ccc4c(c3)OCCO4)coc2cc1OC | 12.2 ± 0.77 |
| Cc1ccc(C(=O)Nc2ccccc2N)cc1 | 14.1 ± 1.3 |
| O=C1c2cc(O)ccc2-c2ccc(O)cc21 | 17.8 ± 0.69 |
| COc1ccc(C(=O)Nc2nnc(-c3cccs3)s2)cc1 | 0.956 ± 0.85 |
| O=C(Nc1ccccc1O)c1cc2ccccc2o1 | 7.88 ± 0.66 |
| Nc1ccccc1NC(=O)c1ccc(C(F)(F)F)cc1 | 11.1 ± 2.7 |
| CN1C(=O)/C(=C\c2ccc(O)c(O)c2)SC1=S | 13.9 ± 1.8 |
| O=C(N/N=C/c1ccc(O)c(O)c1)c1ccc(Br)cc1 | 20.9 ± 0.79 |
| NC(=O)c1c(NC(=O)COc2ccccc2)sc2c1CCC2 | -0.209 ± 0.99 |
| COc1ccc(/C=C(\C#N)c2nc(-c3ccco3)cs2)cc1O | 4.32 ± 0.33 |
| CN(C)/C=N/C1=C(C#N)C(c2ccc3c(c2)OCO3)c2ccc3ccccc3c2O1 (configuration not stated) | 1.3 ± 3.6 |
| Nc1c(C(=O)Nc2ccccc2)sc2nc3c(cc12)CCCCC3 | 12.6 ± 4.7 |
| O=c1cc(-c2ccc(O)c(O)c2)oc2ccccc12 | 20.6 ± 1.5 |
| N#CC1=C(N)Oc2c(ccc3ccccc23)C1c1ccccc1 (configuration not stated) | 14.2 ± 1.1 |
| CCCNc1ccnc(N2CCc3ccccc3C2)n1 | -1.35 ± 0.17 |
| Cc1ccccc1NC(=O)c1sc2nc(N)c(C#N)c(-c3ccc(C(C)C)cc3)c2c1N | 15.4 ± 2.4 |
| Cc1ccc(O)c(NC(=O)c2cc(CC(C)C)on2)c1 | 30.2 ± 2.4 |
| CCn1c(/C(C#N)=C/c2ccc(OC)cc2)nc2ccccc21 | -0.629 ± 1.8 |
